Source: PubChem BioAssay
Sampled rows, rich in hits. Any-hit rate of the full collection: about 1.8%.
KCNH2 3.1 inh: qHTS for Inhibitors of KCHN2 3.1: Mutant qHTS; Potassium voltage-gated channel subfamily H member 2, brain isoform KCNH2 3.1 (human); U2OS KCNH2 3.1, thallium flux FluxOr; active compounds read low; activity change, % (tested at about 1.8 µM); actives 0.95% (n = 340,000); AID 720553, 2013;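 active = maximum activity change below -70%; inconclusive = maximum activity change from -70% to -50%; inactive = maximum activity change above -50%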;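 note: thallium influx rate constant from kinetic fluorescence after stimulation buffer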
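Thallium flux via FluxOr fluorescence (Red40 quencher, 45 min loading) in U2OS cells virally expressing the KCNH2 3.1 isoform (1.77 x 10^8 /mL virus, overnight at 37 C). Rate constants from 2-min kinetic reads post-stimulation, normalised to positive and negative controls.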
ALOX12 inh: Primary qHTS assay for inhibitors of human arachidonate 12S-lipoxygenase (ALOX12): Round 2 | Potency, µM (titrated, usually from 108 µM), hits mostly inhibitors | purified 12hLO, xylenol orange hydroperoxide absorbance | AID 1671190, 2021 | actives 1.1% (n = 580,000)
Target sequence (P18054 whole entry, looked up): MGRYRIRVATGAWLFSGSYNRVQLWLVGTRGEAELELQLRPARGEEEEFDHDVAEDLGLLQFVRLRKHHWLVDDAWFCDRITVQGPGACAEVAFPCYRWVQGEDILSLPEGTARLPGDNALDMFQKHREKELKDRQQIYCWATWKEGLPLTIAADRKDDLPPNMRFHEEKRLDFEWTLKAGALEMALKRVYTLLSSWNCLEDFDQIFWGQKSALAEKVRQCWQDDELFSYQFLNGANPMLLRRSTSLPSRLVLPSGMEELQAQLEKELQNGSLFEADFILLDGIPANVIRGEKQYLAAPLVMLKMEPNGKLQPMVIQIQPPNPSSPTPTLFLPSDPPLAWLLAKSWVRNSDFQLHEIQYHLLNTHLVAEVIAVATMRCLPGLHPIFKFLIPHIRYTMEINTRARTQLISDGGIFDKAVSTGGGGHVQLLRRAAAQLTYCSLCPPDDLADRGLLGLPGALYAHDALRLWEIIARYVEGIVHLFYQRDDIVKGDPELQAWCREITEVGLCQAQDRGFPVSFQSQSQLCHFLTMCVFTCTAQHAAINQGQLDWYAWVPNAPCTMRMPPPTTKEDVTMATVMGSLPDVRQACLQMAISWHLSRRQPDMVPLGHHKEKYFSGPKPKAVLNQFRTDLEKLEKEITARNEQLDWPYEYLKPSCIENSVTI
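Hydroperoxide product was detected by ferrous iron/xylenol orange as the 573 to 405 nm absorbance ratio. Arachidonic acid at 40 uM (final) was turned over for 30 min at room temperature by 150 nM human 12hLO, pH 7.0 Hepes buffer, after 15 min compound preincubation.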
A-T KAP1 phos: qHTS Assay for Identifying a Potential Treatment of Ataxia-Telangiectasia | F2112 A-T fibroblasts, KAP-1 phosphorylation AlphaLISA; neocarzinostatin DNA damage 30 min before lysis | Potency, µM (titrated, usually from 57.5 µM), most hits filed as activators | actives 0.19% (n = 320,000) | AID 485349, 2010; note: nearly all actives have a fitted effect of over 45% in size
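hTERT-immortalized A-T patient fibroblasts (F2112), 500 cells/well in OPTI-MEM, 1% FBS, got compounds for 60 min, then NCS for 30 min at 37C. Lysates were then assayed for phospho-KAP-1 by AlphaLISA (anti-pKAP1 donor, anti-KAP1 acceptor beads), 6 hr at 25C.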
KCNH2 WT inh: qHTS for Inhibitors of KCHN2 3.1: Wildtype qHTS; Voltage-gated inwardly rectifying potassium channel KCNH2 (Homo sapiens), Q12809; activity change, % at 1.84 µM; actives 0.37% (n = 340,000); U2OS, BacMam KCNH2, thallium flux FluxOr; active compounds read low;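 active = maximum activity change below -70%; inconclusive = maximum activity change between -70% and -50%; inactive = maximum activity change above -50%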
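U2OS cells transduced with wild-type KCNH2 virus are loaded with FluxOr dye for 45 min, and thallium flux is measured in kinetic reads before and after stimulation buffer. Rate constants are normalized to DMSO controls.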
Numbers stand for hits; i = inactive; ? = inconclusive; nt = no result shown; ! = not active in a repeat. Unless noted, calls come from the whole dose curve; as a rule, active = well fitted curve in the direction sought with a large enough effect; inconclusive = small, poorly fitted or top-dose-only effect, or another doubt; inactive = no such curve, though single readings can be large; an effect the other way counts as inactive or inconclusive.

SMILES	KCNH2 3.1 inh	ALOX12 inh	A-T KAP1 phos	KCNH2 WT inh
CSc1cccc(NC(=O)C2CCN(c3cnc4nc(C)c(C)nc4c3)CC2)c1	nt	i	nt	nt
COc1ccc(NC(=O)c2sc3ncnc(N4CCN(c5ccccn5)CC4)c3c2C)cc1Cl	-114.0	i	i	-118.2
Cc1cc(Br)ccc1NC(=O)CN1CCN(c2ccccn2)CC1	i	i	i	i
COc1ccc(C(=O)Nc2ccc(NC(=O)c3cccs3)cc2)cc1Cl	i	i	i	nt
C=CCn1c(SCC(=O)O)nnc1-c1cccs1	i	i	i	i
Cc1ccc(S(=O)(=O)Nc2ccc3cn[nH]c3c2)cc1C	i	i	i	i
C/C(=N\Nc1cccc(C(F)(F)F)c1)c1ccc(O)cc1	i	35µM	i	i
CC(=O)C1=C(C)NC(SCC(=O)c2ccccc2)=C(C#N)C1CC(C)C (centres undefined)	i	7.94µM	i	i
OCCOCCNc1ncnc2c1cnn2-c1ccc(Cl)cc1	i	i	i	i
COc1cc2c(c(OC)c1OC)-c1c(cc(OC)c(OC)c1OC)C[C@H](C)[C@H](C)C2	-174	i	?	-74
CCn1nccc1C(=O)N1CCC2(CC1)CC(OCCOC)CCO2 (centres undefined)	nt	i	nt	nt
Cc1ccc(-c2c(C#N)c(N)nc3c2CCCC3)o1	i	i	i	i
OCCNCc1ccc(OCc2ccc(Cl)cc2Cl)cc1	-84	?	i	i
CCCc1c(C)nc2ncnn2c1Nc1ccc(C)cc1	nt	i	nt	nt
Cc1cn([C@@H](CCCCN)C(=O)NCCCCCCCCCCC(=O)N2CCNCC2)nn1	i	32µM	i	i
N#CCCn1cc(-c2csc(NC3CCCC3)n2)c2ccccc21	nt	6.31µM	nt	nt
COc1cccc(/C=C(\C#N)c2nc3ccccc3[nH]2)c1	nt	i	nt	nt
COc1ccc(S(=O)(=O)N2CCN(CC(=O)Nc3ccccc3Cl)CC2)cc1	-88.1	i	i	i
COc1ccccc1CNC(=O)C1CCN(c2cn[nH]c(=O)c2)C1 (centres undefined)	nt	i	nt	nt
C=CCn1c(SCC(=O)Nc2ccc3c(c2)CCC3)nnc1-c1cccs1	-76.5	i	i	-93.8
O=C(N[C@@H]1CN(Cc2ccc3cc[nH]c3c2)C[C@H]1CO)c1ccccc1	nt	28.2µM	nt	nt
Cc1cccc(NC(=O)CN2C(=O)N/C(=C\c3cccn3-c3cccc(C(=O)O)c3)C2=O)c1	i	44.7µM	i	i
N#C/C(=C/c1cccc(O)c1)C(=O)c1c[nH]c2cc(F)ccc12	nt	15.8µM	nt	nt
OC(CCN1CC2CCC(CC2)C1)(Cc1ccccc1)c1ccco1 (centres undefined)	i	2.5µM	nt	i
COc1ccc(-c2ccc(-c3noc(C(C)C)n3)c(OC)n2)cc1	i	i	14µM	i
SMILES	KCNH2 3.1 inh	ALOX12 inh	A-T KAP1 phos	KCNH2 WT inh
Cc1ccc(S(=O)(=O)N(C)c2ccccc2)cc1	i	i	i	i
COCC(=O)N1CCC(n2nccc2NC(=O)c2ccccc2OC)CC1	i	i	i	i
CC1=NN(c2nc(N)nc(/C(C#N)=C/c3ccc([N+](=O)[O-])o3)n2)C(C)(C)C1	-72.4	i	nt	i
COc1ccc(C(=O)N2CCC3(CC2)N=C(c2ccc(Cl)cc2)NO3)cc1F	nt	i	nt	nt
CCCS(=O)(=O)N1C[C@@H](Oc2cccnc2)C[C@H]1C(N)=O	nt	i	nt	nt
CC(C)N(C(=O)Cn1c(SCC(=O)NCc2ccc3c(c2)OCO3)nc2ccccc21)C(C)C	i	i	i	-122
COc1ccc(N2CCN(CC(O)COC(c3ccc(F)cc3)c3ccc(F)cc3)CC2)cc1 (centres undefined)	-119.3	?	i	-82.3
Cc1cccc(CN2C[C@@H]3[C@H](C2)N(CC(C)C)C(=O)C(C)(C)[S+]3(=O)[O-])c1	nt	i	nt	nt
CC(=O)Nc1ccc(C2=NN(c3ccccc3)C(c3cccs3)C2)cc1 (centres undefined)	i	?	25µM	i
O=C1NC(=S)S/C1=C\c1cc(Cl)ccc1Cl	i	7.9µM	nt	i
C(=C\c1ccccc1)/C=N/Nc1nc(Nc2ccccc2)nc(N2CCCCC2)n1	nt	i	nt	nt
O=[N+]([O-])c1ccc(CN2CCOCCOCCN(Cc3ccc([N+](=O)[O-])cc3)CCOCC2)cc1	-115	nt	i	-90
CSc1nc2c(c(=O)[nH]1)C(c1ccccc1Cl)CC(=O)N2 (centres undefined)	i	i	i	i
COc1cccc(OC)c1C(=O)Nc1ccc(-c2nc3cc(C)ccc3o2)cc1	nt	i	nt	nt
CC(=O)NC[C@H]1CCN(S(=O)(=O)c2ccc(F)c(Cl)c2)C[C@H]1N(C)C	nt	i	nt	nt
O=c1c(Cc2c(F)cccc2Cl)c(O)ccn1CC1CCCO1 (centres undefined)	i	i	i	i
CC(=O)C1=C(C)NC(SCC(=O)c2ccccc2)=C(C#N)C1c1ccco1 (centres undefined)	nt	nt	i	nt
COC(=O)/C(C#N)=C\c1cc(Br)ccc1OCc1c(Cl)cccc1Cl	nt	i	nt	nt
CCCCN1C(=O)C(CC(=O)NCc2cccc3ccccc23)CC(C(=O)N(C)C)=C1C (centres undefined)	-91.2	i	nt	i
CN(CCNC(=O)c1cc2ccccc2oc1=O)c1ccccc1	nt	i	nt	nt
Cc1ccc(S(=O)(=O)NCc2ccc(C(=O)N3CCN(c4ccc([N+](=O)[O-])cc4)CC3)cc2)cc1	-96.3	i	i	i
CCOC(=O)c1[nH]c(C)c(C(=O)OCC#N)c1C	nt	i	nt	nt
Cc1cccc(-n2ccnc2SCC(=O)Nc2ccc3c(c2)OCO3)c1	nt	i	nt	nt
COc1ccc(NC(=O)CN2CCN(CC(=O)Nc3ccc4c(c3)OCO4)CC2)cc1	nt	i	nt	-78.8
CCC(=O)N1CC2(CC(c3cccc(NC(=O)COc4ccc(Cl)cc4)c3)=NO2)C[C@@H]1C(N)=O (some centres undefined)	nt	nt	i	nt
SMILES	KCNH2 3.1 inh	ALOX12 inh	A-T KAP1 phos	KCNH2 WT inh
O=C(NCc1ccncc1)C1=NN(c2ccccc2)C(=O)CC1	i	i	i	i
CC(C)CC(=O)NC1(C(F)(F)F)C(=O)Nc2c1c(=O)[nH]c(=O)n2-c1ccccc1 (centres undefined)	nt	31.6µM	nt	nt
CCn1c(SCC(=O)c2cc(C)n(C(C)C)c2C)nc2cc(S(N)(=O)=O)ccc21	nt	i	nt	nt
Cn1c(CCn2ccccc2=O)nc2cc(NC(=O)c3ccccc3)ccc21	nt	i	nt	nt
Cc1cccc2cc(-c3nc(-c4cccnc4)no3)c(=O)oc12	nt	i	nt	nt
CC(C)c1nc2sc3c(=O)[nH]c(=S)[nH]c3c2c2c1CCCC2	i	25.1µM	i	i
